Laboratory results: the supplement of paper PMC4100887
± gives the standard deviation of the averaged measurements.

Tests used:
IMR-90 = assay: relative cell viability (ATPlite) vs untreated control (fraction); higher = less toxic; details: 1 µM; 72 h
K562 [1] = assay: as above; details: 1 µM; 72 h
K562 [2] = assay: relative cell viability (ATPlite) vs untreated control, with imatinib (fraction); higher = less toxic; details: 1 µM; 72 h; imatinib 0.125 µM

SMILES | relative cell viability (IMR-90) | relative cell viability (K562 [1]) | relative cell viability (K562 [2])
O=[N+]([O-])/C=C/c1ccc2c(c1)OCO2 [Syk Inhibitor III] | 0.932 ± 0.087 | 0.819 ± 0.063 | 0.753 ± 0.033
CC(C)(C)c1cc(C=C(C#N)C#N)cc(Br)c1O | 0.962 ± 0.047 | 1 ± 0.12 | 0.847 ± 0.017
COc1ccc2c(c1)/C(=C/c1cnc[nH]1)C(=O)N2 | 1.31 ± 0.26 | 0.907 ± 0.17 | 0.881 ± 0.08
O=S(=O)(c1c(O)c(Cl)cc(Cl)c1Cl)c1c(O)c(Cl)cc(Cl)c1Cl [p38 MAP Kinase Inhibitor IV] | 0.988 ± 0.073 | 0.813 ± 0.076 | 0.762 ± 0.026
O=C1NC(=O)c2c1c1c3ccccc3n3c1c1c2c2ccccc2n1[C@H]1CC[C@@H]3O1 | 1.04 ± 0.092 | 0.872 ± 0.058 | 0.797 ± 0.069
COC(=O)[C@]1(O)C[C@@H]2O[C@@]1(C)n1c3ccccc3c3c4c(c5c6ccccc6n2c5c31)C(=O)NC4 [K-252a, Nocardiopsis sp.] | 0.668 ± 0.06 | 0.305 ± 0.26 | 0.363 ± 0.26
NC(=NN=Cc1ccc(-c2cccc([N+](=O)[O-])c2)o1)N[N+](=O)[O-] [ERK Inhibitor III] | 1.01 ± 0.12 | 0.937 ± 0.079 | 0.775 ± 0.053
